GDH-TPI counter-1: inhibits GDH-TPI coupling enzymes, artifact for Mtb FBA screen; GDH-TPI coupled enzyme counterscreen, NADH absorbance; AID 588335; 360,000 compounds, 1.2% hits; inhibition, % at 4.8 µM; in the data active = inhibition above about 30%;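 also: 0% = DMSO wells and 100% = wells lacking the enzyme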
PrP 5UTR inh: suppresses PrP 5' UTR mRNA reporter expression | cell-based PrP 5' UTR mRNA reporter, plate reader | inhibition, % (concentration not given with the values) | 340,000 compounds, 0.35% hits | AID 488862; in the data active = inhibition above about 52%; also: 0 = median of the neutral control wells
BJeLR lethal: BJeLR cell viability loss; BJeLR (HRASV12) viability, CellTiter-Glo ATP luminescence, 48 h; inhibition, % (no concentration beside the values); 300,000 compounds, 0.17% hits; AID 1554; in the data active = inhibition above about 50%
Mtb FBA inh: inhibits M. tuberculosis FBA enzyme; inhibition, % at 1 µM; P9WQA3; purified M. tuberculosis FBA, fluorescence read-out; 360,000 compounds, 2.3% hits; AID 588726;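 also: 0% = vehicle and 100% = reference inhibitor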
Target sequence (P9WQA3 whole entry, looked up): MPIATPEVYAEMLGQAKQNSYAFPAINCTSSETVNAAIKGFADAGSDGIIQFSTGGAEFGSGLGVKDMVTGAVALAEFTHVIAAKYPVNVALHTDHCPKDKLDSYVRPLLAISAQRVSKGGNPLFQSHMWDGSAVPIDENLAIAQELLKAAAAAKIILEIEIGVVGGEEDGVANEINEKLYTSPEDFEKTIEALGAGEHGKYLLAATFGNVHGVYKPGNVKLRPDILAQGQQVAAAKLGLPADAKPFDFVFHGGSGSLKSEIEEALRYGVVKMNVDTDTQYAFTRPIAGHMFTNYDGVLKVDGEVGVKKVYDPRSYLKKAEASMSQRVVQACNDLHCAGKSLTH
PrPC TRFRET: inhibitors of human cell surface prion protein PrPC. AID 720596. inhibition, % at 13.8 µM. P04156. TR-FRET read-out. 370,000 compounds, 0.43% hits; in the data active = inhibition above about 24%; also: 0% = median of the test wells and 100% = reference compound wells
PfHsp40 rescue: rescue of PfHsp40-mediated yeast toxicity | S. cerevisiae expressing PfHsp40, growth rescue, ATP luminescence | growth rescue, % at 12.5 µM | 340,000 compounds, 0.68% hits; in the data active = growth rescue above about 28%, passing the limit was not always enough;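 also: yeast W303a lacking pdr1 and pdr3 grown in galactose medium; growth measured after three days at 30 °C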
Mtb FBA confirm: confirmation of M. tuberculosis fructose-bisphosphate aldolase inhibitors | shares compounds with Mtb FBA inh | purified M. tuberculosis FBA, fluorescence read-out | inhibition, % at 1 µM | 5,600 compounds, 78% hits;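 also: 0% = vehicle wells and 100% = reference inhibitor wells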
GDH-TPI counter-2: counter-screen for M. tuberculosis FBA inhibitors: GDH-TPI coupled enzyme inhibition. shares compounds with Mtb FBA inh. 5,600 compounds, 81% hits. GDH-TPI coupled enzyme counterscreen, fluorescence. inhibition, % at 1 µM; in the data active = inhibition above about 10%
GDH-TPI dose: inhibits GDH-TPI coupling enzymes in dose response. shares compounds with Mtb FBA inh. GDH-TPI coupled enzyme assay, fluorescence, artifact counterscreen. IC50, µM. 170 compounds, 79% hits; call rule not given here
* marks the source's active call; other numbers are inactive results; nt = no result shown; + = active, no number. Compounds with a hit are over-represented: about 4.5% of the library has one in this group of screens. Rule as the data show it, unless noted: active = inhibition above about 27%; inactive = the rest.

SMILES	GDH-TPI counter-1	PrP 5UTR inh	BJeLR lethal	Mtb FBA inh	PrPC TRFRET	PfHsp40 rescue	Mtb FBA confirm	GDH-TPI counter-2	others
COc1ccc(Cn2nnnc2C(CC(C)C)N2CCN(c3ccccc3)CC2)cc1 (stereo not given)	4	0	-15	55*	-3	4	23	9	GDH-TPI dose=>10
COc1cc(OC)c(OC)cc1/C=N/NC(=O)c1ccc2nc[nH]c2c1	26	-26	-6	2	-6	-1	nt	nt
OC1c2c(F)cccc2N=C2CCCCCN21 (stereo not given)	12	nt	nt	48*	6	nt	141*	138*
CC1CCCCC1C(=O)N1CCC(Oc2cccnc2)CC1 (stereo not given)	nt	nt	nt	nt	-4	nt	nt	nt
Cc1cccn2c(=O)c3cc(C(=O)N4CCN(C(=O)c5ccco5)CC4)n(C)c3nc12	26	-10	1	81*	-6	-1	+	+
CC(=O)c1ccc(OC(=O)C2CSC3(C)CCC(=O)N23)cc1 (stereo not given)	21	-7	nt	0	-5	-1	nt	nt
C=CCN1N=C(/C=C/c2ccc(C)cc2)CCC1=O	21	-38	6	5	-12	-2	nt	nt
CCOC(=O)c1nc2cc3n(c(C)c-2c1C)C(C)C(CC)=C3C (stereo not given)	2	-36	-3	34*	-16	2	+	181*
N#Cc1cccc(NC(=O)OCCN2C(=O)CCC23CCC(c2ccccc2)CC3)c1 (stereo not given)	nt	nt	nt	nt	-9	nt	nt	nt
Cc1cccn2c(=O)c3cc(C(=O)N4CC(C)CC(C)C4)sc3nc12 (stereo not given)	4	-21	-2	5	-7	1	nt	nt
Cc1occc1C(=O)N/N=C/C(Br)=C/c1ccccc1	11	-57	13	-3	14	0	nt	nt
c1coc(-c2ccnc(-n3cccc3)n2)c1	2	-26	5	31*	0	-1	147*	129*
COc1ccc(-c2nc(C#N)c(NCc3ccccc3Cl)o2)cc1OC	23	-26	2	57*	0	-1	114*	81*
COC(=O)[C@]12C[C@H](CC(=O)NCc3cccc(C(F)(F)F)c3)C(=O)N(CCC3=CCCCC3)C1=C[C@H](C1CCCC1)O[C@@H]2C	nt	nt	nt	nt	-7	nt	nt	nt
Cc1cc(Cl)ccc1NC(=S)N1CCN(C(=O)c2ccco2)CC1	1	-13	6	1	-1	1	nt	nt
CCC1(OC(=O)CN(C)C)C(=O)OCc2c1cc1n(c2=O)Cc2cc3c(N)cccc3nc2-1 (stereo not given)	24	21	nt	53*	nt	0	-2	-2
CCN1C(=O)c2cccc3c(S(=O)(=O)N(C(C)=O)c4ccc(OC(C)=O)cc4)ccc1c23	12	-20	nt	53*	-14	-1	+	+
CCCCC(CC)Cn1c2nc3ccccc3nc2c2c(=N)oc(C)nc21 (stereo not given)	nt	nt	-7	nt	nt	nt	nt	nt
CC(Oc1ccc2c3c(c(=O)oc2c1)CCCC3)C(=O)NCC1CCC(C(=O)O)CC1 (stereo not given)	10	-18	3	73*	4	0	63*	57*
Cc1cc(=O)oc2c(C)c(OCC(=O)N(C)C)ccc12	20	-25	-1	37*	7	0	46*	40*
CCC1(CC)Cc2ccccc2-c2nc(NCCCO)[nH]c(=O)c21	8	-18	-5	59*	4	-2	+	+
COc1ccc(-c2nnc(-c3ccc(C)cc3)o2)cc1	-2	-42	-10	62*	7	nt	7	-4
CC(C)N1CCCCC(NC(=O)c2ccc(-c3ccccc3)cc2)C1=O (stereo not given)	nt	nt	nt	nt	0	nt	nt	nt
O=C(NC(NC(=S)Nc1ccccc1C(=O)O)C(Cl)(Cl)Cl)c1ccco1 (stereo not given)	11	-7	-3	33*	-3	-2	2	-4
Cc1ccc(-n2c(SCc3cccc(F)c3)nc3sc4c(c3c2=O)CCCC4)cc1	nt	nt	nt	nt	7	nt	nt	nt
SMILES	GDH-TPI counter-1	PrP 5UTR inh	BJeLR lethal	Mtb FBA inh	PrPC TRFRET	PfHsp40 rescue	Mtb FBA confirm	GDH-TPI counter-2	others
O=C(Nc1cccc(Cl)c1)c1cccnn1	-2	-7	3	0	16	0	nt	nt
CC(Oc1ccccc1)C(=O)N1CCN(c2ccc(N3CCOCC3)nn2)CC1 (stereo not given)	-7	-20	-2	30*	0	-1	1	0
S=C1NC[C@H](Cc2ccccc2)N1CC1CCN(CCCC2CCCC2)CC1	18	-2	nt	3	-7	-1	nt	nt
CCOc1ccc2oc(-c3ccccc3)c(C(=O)N3CCN(C)CC3)c2c1	21	-24	-1	71*	4	0	92*	58*
CS(=O)(=O)N(CC(=O)Nc1ccccc1C(=O)N1CCCC1)c1ccc2c(c1)OCO2	-4	-8	-4	0	6	-1	nt	nt
C=CCn1c2ccccc2c(=O)c2cc(C#CC3(O)CCCCC3)ccc21	1	-99	8	65*	-1	14	134*	108*
O=C(CSc1nnc(-c2cccnc2)n1-c1ccccc1)c1ccccc1Cl	nt	nt	nt	nt	-3	nt	nt	nt
Cc1c(C)c2ccc(OCC(=O)Nc3ccc(CN4CCOCC4)cc3)cc2oc1=O	10	-6	-8	47*	7	0	88*	86*
O=c1oc2ccccc2c2c1ccc1ccccc12	14	-27	nt	29*	-2	17	51*	43*
CCOCCCNC(=S)NCCCNc1nc2c(C)c(C)ccc2cc1C#N	2	-24	nt	47*	-6	-1	111*	79*
CCN(CC)c1ccc2c(C)c(Cl)c(=O)oc2c1	5	-5	0	67*	1	7	65*	54*
O=C(Nc1ccc2c(c1)OCO2)c1cccc(S(=O)(=O)N2CCCC2)c1	9	-38	-3	0	16	-1	nt	nt
O=C(O)C1Cn2c(nc3c(c2=O)C2(CCCC2)Cc2ccccc2-3)S1 (stereo not given)	8	-37	6	35*	9	1	-9	-5
CCOc1ccc2[nH]c(=O)c(CN(Cc3nnnn3Cc3ccco3)C3CCCCC3)cc2c1	-2	-21	-6	16	2	0	nt	nt
CC(Oc1ccc2c(c1)oc(=O)c1ccccc12)C(=O)NCCCN1CCOCC1 (stereo not given)	11	-10	-5	64*	15	-1	11	10	GDH-TPI dose=2.9*
